Experimental data taken from ChEMBL document CHEMBL1961873, “Compounds: GSK PKIS; Assays: Nanosyn kinase panel” (2012).

Key:
[1] = biological target: High affinity nerve growth factor receptor (Homo sapiens) (UniProt P04629); conditions: at 1 µM;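 note: each value is the mean percent inhibition of TRKA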
[2] = biological target: BDNF/NT-3 growth factors receptor (Homo sapiens) (UniProt Q16620); conditions: at 0.1 µM
[3] = biological target: BDNF/NT-3 growth factors receptor (Homo sapiens) (UniProt Q16620); conditions: at 1 µM
[4] = biological target: NT-3 growth factor receptor (Homo sapiens) (UniProt Q16288); conditions: at 0.1 µM
NT-3 growth factor receptor (Homo sapiens), sequence (Q16288 32-839 limits assumed): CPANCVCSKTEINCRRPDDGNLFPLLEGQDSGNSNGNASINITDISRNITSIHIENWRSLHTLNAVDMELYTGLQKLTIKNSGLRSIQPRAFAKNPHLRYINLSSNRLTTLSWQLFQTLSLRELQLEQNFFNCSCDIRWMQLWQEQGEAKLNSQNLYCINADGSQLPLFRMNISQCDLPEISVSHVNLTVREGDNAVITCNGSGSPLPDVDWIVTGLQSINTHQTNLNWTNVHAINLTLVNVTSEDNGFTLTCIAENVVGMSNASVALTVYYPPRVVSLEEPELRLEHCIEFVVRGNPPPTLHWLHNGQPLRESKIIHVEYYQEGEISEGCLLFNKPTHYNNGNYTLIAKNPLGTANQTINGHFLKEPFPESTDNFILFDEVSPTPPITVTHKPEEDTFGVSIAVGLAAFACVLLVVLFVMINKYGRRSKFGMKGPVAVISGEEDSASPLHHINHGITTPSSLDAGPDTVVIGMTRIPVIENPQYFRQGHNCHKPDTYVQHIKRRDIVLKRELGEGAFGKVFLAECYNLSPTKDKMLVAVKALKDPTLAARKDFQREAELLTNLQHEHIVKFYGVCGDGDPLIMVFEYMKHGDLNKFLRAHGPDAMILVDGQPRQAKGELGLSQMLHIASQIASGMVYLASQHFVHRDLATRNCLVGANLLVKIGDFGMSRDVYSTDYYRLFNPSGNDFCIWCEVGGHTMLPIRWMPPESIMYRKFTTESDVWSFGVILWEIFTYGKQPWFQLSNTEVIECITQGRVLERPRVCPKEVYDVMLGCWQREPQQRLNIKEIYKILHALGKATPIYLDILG

[5] = biological target: NT-3 growth factor receptor (Homo sapiens) (UniProt Q16288); conditions: at 1 µM
[6] = biological target: T1, Tyrosine-protein kinase TXK (Homo sapiens) (UniProt P42681); conditions: at 0.1 µM
T1 sequence (whole entry): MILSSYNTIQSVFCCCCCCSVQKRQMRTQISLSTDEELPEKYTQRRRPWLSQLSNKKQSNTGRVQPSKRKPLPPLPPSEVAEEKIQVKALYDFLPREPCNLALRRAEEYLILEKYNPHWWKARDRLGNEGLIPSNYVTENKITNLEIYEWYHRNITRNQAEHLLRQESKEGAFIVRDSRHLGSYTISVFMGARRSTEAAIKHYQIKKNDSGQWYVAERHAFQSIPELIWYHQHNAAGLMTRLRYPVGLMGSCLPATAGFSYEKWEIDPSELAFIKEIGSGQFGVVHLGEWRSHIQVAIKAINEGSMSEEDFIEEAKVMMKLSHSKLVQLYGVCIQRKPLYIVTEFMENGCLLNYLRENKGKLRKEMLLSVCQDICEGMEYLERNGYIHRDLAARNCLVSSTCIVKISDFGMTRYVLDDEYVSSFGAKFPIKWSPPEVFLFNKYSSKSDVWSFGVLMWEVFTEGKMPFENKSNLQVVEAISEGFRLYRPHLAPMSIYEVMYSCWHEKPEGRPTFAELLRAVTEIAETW

[7] = biological target: T1, Tyrosine-protein kinase TXK (Homo sapiens); conditions: at 1 µM
[8] = biological target: Non-receptor tyrosine-protein kinase TYK2 (Homo sapiens) (UniProt P29597); conditions: at 0.1 µM;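 note: each value is a mean of the inhibition readings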
Non-receptor tyrosine-protein kinase TYK2 (Homo sapiens), sequence (P29597 whole entry): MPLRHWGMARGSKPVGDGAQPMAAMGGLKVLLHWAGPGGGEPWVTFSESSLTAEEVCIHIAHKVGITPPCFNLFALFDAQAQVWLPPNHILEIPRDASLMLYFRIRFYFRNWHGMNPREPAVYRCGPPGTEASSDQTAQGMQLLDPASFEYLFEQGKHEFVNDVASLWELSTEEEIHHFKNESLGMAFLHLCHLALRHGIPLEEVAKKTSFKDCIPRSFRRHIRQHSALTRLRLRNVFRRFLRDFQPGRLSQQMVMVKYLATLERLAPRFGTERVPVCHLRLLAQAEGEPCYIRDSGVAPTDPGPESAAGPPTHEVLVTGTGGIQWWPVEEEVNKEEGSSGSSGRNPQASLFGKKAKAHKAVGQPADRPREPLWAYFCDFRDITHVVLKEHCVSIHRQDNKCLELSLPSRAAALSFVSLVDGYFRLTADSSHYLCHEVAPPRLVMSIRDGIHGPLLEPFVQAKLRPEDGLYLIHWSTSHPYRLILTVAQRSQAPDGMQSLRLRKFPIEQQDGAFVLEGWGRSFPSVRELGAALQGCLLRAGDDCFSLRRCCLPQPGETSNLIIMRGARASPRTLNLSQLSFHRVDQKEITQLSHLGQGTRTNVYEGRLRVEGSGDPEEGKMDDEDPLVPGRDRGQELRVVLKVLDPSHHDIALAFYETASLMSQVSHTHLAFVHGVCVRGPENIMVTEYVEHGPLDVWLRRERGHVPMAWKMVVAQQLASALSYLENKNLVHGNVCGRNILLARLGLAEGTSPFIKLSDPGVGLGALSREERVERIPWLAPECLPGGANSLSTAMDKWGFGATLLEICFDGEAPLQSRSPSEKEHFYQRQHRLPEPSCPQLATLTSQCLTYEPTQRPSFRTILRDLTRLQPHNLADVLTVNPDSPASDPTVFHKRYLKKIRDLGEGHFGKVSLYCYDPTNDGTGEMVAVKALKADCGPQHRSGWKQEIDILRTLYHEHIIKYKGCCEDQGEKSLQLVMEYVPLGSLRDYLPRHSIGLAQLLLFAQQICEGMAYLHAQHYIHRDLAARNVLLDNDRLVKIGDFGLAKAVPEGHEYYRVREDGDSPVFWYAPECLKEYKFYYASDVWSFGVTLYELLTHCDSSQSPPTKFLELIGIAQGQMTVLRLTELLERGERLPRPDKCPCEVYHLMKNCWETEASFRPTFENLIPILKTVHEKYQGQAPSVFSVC

[9] = biological target: T2, Dual specificity protein kinase TTK (Homo sapiens) (UniProt P33981); conditions: at 1 µM;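 note: reported figures are mean TTK inhibition at 1 µM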
T2 sequence (whole entry): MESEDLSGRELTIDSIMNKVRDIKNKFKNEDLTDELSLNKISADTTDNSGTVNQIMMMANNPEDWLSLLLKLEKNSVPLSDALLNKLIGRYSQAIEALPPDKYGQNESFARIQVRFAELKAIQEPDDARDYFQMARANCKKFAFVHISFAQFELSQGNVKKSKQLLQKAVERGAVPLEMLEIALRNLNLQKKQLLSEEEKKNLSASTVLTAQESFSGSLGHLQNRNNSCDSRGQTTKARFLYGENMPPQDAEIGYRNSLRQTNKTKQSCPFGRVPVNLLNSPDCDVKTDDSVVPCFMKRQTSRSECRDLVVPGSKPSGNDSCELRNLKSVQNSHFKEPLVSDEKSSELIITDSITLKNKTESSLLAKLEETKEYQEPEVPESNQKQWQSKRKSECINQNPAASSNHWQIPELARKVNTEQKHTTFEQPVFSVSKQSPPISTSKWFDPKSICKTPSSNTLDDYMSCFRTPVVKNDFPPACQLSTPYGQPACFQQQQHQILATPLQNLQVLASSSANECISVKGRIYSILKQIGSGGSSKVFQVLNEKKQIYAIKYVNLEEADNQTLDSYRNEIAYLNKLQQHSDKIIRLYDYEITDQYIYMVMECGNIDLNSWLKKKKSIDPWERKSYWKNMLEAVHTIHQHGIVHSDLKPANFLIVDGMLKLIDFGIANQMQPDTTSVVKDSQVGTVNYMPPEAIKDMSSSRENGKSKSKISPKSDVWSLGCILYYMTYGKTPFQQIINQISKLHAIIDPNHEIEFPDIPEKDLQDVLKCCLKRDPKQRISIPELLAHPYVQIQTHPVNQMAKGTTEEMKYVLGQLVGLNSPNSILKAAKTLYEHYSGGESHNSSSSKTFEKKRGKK

[10] = biological target: T3, Aurora kinase A (Homo sapiens) (UniProt O14965); conditions: at 0.1 µM
T3 sequence (whole entry): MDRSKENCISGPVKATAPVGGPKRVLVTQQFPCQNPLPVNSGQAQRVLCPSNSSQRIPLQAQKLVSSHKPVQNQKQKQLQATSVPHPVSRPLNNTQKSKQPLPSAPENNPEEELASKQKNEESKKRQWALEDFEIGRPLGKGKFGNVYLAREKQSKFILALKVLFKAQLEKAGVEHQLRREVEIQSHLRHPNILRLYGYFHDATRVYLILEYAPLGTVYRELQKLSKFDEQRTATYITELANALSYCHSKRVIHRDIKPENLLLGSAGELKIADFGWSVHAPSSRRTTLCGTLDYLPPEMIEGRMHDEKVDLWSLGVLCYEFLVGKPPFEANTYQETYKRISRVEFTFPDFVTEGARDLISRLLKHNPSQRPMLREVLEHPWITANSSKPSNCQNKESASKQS

[11] = biological target: T3, Aurora kinase A (Homo sapiens); conditions: at 1 µM
[12] = biological target: Aurora kinase B (Homo sapiens) (UniProt Q96GD4); conditions: at 0.1 µM
[13] = biological target: Aurora kinase B (Homo sapiens) (UniProt Q96GD4); conditions: at 1 µM
[14] = biological target: T4, Aurora kinase C (Homo sapiens) (UniProt Q9UQB9); conditions: at 0.1 µM
T4 sequence (whole entry): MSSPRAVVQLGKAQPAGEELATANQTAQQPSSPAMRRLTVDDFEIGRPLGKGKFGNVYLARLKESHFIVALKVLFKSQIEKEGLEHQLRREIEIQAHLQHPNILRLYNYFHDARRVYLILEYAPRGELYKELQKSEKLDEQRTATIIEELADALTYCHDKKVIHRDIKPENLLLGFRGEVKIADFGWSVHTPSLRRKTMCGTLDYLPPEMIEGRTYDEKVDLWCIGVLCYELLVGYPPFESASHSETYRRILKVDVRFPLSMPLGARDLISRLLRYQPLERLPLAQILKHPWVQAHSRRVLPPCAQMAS

[15] = biological target: T4, Aurora kinase C (Homo sapiens); conditions: at 1 µM
[16] = biological target: Serine/threonine-protein kinase 10 (Homo sapiens) (UniProt O94804); conditions: at 0.1 µM
Serine/threonine-protein kinase 10 (Homo sapiens), sequence (O94804 whole entry, looked up): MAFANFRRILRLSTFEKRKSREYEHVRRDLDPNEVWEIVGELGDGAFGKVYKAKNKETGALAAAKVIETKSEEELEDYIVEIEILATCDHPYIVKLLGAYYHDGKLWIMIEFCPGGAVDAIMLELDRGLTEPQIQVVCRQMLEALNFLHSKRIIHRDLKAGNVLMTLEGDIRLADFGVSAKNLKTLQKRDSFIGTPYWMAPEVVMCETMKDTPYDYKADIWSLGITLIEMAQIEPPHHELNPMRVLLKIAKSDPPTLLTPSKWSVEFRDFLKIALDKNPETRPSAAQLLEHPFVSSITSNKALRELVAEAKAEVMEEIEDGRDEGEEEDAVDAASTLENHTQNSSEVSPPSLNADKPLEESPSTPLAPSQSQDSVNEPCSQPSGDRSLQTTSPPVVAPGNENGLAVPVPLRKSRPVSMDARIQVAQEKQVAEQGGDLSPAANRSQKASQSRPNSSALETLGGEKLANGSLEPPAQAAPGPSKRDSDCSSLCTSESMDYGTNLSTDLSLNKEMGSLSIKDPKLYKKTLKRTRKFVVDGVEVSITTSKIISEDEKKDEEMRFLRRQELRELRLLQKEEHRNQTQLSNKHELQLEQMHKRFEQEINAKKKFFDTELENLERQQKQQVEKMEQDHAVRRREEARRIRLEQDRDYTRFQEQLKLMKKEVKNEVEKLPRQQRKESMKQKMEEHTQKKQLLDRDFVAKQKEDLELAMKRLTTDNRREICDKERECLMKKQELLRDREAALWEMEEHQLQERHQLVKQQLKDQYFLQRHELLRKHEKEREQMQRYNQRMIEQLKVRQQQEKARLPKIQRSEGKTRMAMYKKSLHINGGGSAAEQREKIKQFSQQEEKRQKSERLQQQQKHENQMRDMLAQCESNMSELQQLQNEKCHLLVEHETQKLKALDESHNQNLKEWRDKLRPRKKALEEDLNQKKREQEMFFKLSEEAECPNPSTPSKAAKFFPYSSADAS

[17] = biological target: Serine/threonine-protein kinase 10 (Homo sapiens) (UniProt O94804); conditions: at 1 µM
[18] = biological target: T5, Mitogen-activated protein kinase kinase kinase kinase 2 (Homo sapiens) (UniProt Q12851); conditions: at 0.1 µM
T5 sequence (whole entry): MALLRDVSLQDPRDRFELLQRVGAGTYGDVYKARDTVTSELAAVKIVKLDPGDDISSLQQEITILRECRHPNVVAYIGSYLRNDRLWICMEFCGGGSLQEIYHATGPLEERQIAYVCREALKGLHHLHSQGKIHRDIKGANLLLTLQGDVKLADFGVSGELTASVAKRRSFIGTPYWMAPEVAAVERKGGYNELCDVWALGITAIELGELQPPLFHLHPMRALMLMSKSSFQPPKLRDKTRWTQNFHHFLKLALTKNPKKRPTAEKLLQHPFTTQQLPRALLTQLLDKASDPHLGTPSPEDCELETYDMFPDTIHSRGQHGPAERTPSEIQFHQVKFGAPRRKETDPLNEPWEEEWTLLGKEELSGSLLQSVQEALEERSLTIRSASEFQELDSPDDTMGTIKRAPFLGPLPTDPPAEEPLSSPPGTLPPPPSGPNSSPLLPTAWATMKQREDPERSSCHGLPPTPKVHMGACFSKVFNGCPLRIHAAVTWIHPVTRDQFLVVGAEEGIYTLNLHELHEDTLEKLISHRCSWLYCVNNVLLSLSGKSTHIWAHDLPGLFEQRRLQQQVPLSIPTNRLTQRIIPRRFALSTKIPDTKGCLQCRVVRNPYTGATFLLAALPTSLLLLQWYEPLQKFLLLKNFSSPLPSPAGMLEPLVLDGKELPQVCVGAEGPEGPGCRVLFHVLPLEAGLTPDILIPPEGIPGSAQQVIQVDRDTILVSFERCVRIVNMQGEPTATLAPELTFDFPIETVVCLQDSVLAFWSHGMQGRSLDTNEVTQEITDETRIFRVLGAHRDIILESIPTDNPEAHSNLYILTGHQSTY

[19] = biological target: T5, Mitogen-activated protein kinase kinase kinase kinase 2 (Homo sapiens); conditions: at 1 µM
[20] = biological target: Mitogen-activated protein kinase kinase kinase kinase 4 (Homo sapiens) (UniProt O95819); conditions: at 0.1 µM
Mitogen-activated protein kinase kinase kinase kinase 4 (Homo sapiens), sequence (O95819 2-1239 limits assumed): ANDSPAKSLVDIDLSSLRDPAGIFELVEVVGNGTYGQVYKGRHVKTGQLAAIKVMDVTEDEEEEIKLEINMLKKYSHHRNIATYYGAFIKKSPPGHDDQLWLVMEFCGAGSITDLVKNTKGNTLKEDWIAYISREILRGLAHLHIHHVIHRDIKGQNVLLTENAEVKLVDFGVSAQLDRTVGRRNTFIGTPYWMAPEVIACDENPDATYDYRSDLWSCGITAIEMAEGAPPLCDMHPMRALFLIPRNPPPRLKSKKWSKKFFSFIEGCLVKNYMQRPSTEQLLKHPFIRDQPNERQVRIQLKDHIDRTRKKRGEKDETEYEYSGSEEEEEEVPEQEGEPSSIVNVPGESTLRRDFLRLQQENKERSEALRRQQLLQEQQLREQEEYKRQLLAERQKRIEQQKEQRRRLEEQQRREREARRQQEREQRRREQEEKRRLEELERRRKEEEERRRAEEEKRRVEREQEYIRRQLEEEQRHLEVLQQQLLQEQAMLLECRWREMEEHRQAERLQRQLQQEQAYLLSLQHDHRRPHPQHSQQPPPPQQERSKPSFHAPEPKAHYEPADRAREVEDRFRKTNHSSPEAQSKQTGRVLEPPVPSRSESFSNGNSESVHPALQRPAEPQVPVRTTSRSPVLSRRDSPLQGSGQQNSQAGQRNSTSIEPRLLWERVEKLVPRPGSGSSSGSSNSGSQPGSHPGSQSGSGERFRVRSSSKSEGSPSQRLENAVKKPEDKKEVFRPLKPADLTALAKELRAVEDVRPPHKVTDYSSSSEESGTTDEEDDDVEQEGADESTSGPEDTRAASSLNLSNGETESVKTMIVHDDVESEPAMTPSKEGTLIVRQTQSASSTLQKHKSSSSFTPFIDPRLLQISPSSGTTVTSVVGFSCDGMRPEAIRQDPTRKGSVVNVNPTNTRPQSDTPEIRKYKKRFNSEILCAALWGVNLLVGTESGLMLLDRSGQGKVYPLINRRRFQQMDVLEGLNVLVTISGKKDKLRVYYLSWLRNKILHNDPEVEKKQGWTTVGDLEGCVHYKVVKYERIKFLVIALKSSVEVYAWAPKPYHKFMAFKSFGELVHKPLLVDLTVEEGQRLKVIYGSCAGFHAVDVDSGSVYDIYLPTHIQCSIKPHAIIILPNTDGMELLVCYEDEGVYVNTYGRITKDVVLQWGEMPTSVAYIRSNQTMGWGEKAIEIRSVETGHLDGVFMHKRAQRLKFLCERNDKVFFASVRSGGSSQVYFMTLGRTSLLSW

BDNF/NT-3 growth factors receptor (Homo sapiens), sequence (Q16620 32-822 limits assumed): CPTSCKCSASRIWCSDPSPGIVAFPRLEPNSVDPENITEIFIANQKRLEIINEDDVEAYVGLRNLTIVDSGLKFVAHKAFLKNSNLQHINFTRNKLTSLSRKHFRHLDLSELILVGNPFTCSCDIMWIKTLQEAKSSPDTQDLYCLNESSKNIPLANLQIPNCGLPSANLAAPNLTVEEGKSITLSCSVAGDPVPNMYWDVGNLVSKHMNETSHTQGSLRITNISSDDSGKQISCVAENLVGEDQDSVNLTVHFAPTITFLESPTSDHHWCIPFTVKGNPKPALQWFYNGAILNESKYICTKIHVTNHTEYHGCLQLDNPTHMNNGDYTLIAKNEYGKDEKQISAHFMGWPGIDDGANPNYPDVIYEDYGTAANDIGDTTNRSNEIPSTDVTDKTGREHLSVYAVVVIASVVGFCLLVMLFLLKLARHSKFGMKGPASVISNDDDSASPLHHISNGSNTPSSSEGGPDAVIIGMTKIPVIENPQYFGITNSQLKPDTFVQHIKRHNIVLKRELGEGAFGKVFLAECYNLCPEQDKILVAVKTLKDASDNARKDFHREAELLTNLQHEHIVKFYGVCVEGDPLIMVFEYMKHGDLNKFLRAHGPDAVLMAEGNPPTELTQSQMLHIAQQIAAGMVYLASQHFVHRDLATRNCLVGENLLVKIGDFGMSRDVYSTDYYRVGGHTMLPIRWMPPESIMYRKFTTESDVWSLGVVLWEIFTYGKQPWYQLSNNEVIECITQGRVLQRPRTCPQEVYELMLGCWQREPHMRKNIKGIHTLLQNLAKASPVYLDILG

Structure (SMILES)	inhibition [1] [%]	inhibition [2] [%]	inhibition [3] [%]	inhibition [4] [%]	inhibition [5] [%]	inhibition [6] [%]	inhibition [7] [%]	inhibition [8] [%]	inhibition [9] [%]	inhibition [10] [%]	inhibition [11] [%]	inhibition [12] [%]	inhibition [13] [%]	inhibition [14] [%]	inhibition [15] [%]	inhibition [16] [%]	inhibition [17] [%]	inhibition [18] [%]	inhibition [19] [%]	inhibition [20] [%]
NS(=O)(=O)c1ccc(-c2cc3ccncc3cc2OCc2ccccc2)cc1	0.22	2.7	2.46	2.49	5.04	1.58	1.28	-3.96	9.25	2.34	7.25	2.9	4.42	-0.1	-6.92	3.53	9.35	-0.94	2.03	5.89
[O-][S+]1CCN(Cc2ccc(-c3ccc4ncnc(Nc5ccc(OCc6ccccc6)c(Cl)c5)c4c3)o2)CC1	3.75	1.6	2.14	0.66	0.36	0.16	2.65	-1.17	8.12	1.75	2.75	3.28	5.05	-0.09	1.6	3.93	12.3	-0.35	1.53	0.26
CN(C)CCCn1c(-c2nonc2N)nc2cnccc21	3.29	-0.15	3.55	-0.01	3.2	3.61	4.3	-2.99	0.63	3.15	6.09	3.93	4.46	0.95	6.01	3.09	6.11	2.05	4.37	5.05
COC(=O)c1cncc(/C=C/c2c(C)cc(O)cc2C)c1	0.47	2.4	4.35	2	6.12	4.44	22.5	-4.1	1.18	2.33	8.18	2.38	9.6	2.3	-1.31	5.36	26.2	0.34	4.75	3.73
NS(=O)(=O)c1ccc(Nc2cc(-c3cccc(O)c3)n[nH]2)cc1	10.5	5.48	12.6	5.55	14.4	2.77	2.95	-9.08	0.24	3.17	17.2	9.52	19.4	7.83	19.6	6.23	8.5	2.13	10.7	7.82
C[C@@H](Oc1cc(-n2cnc3ccc(OCC4CCN(C)CC4)cc32)sc1C(N)=O)c1ccccc1C(F)(F)F	0.72	-0.51	1.01	-0.61	0.64	-1.27	1.35	2.67	1.44	-0.53	-0.47	-2.46	2.14	-1.94	0.8	64.5	90.5	1.86	12.1	-0.3
COc1cccc(-n2nc(C)c3c(N/N=C(\C)c4ccncc4)ncnc32)c1	2.57	-1.2	0.69	-2.28	-0.38	3.18	2.67	0.67	2.24	1.27	0.79	2.73	3.95	0.6	4.15	0.54	3.61	-0.39	0.32	1.37
C[C@@H](Oc1cc(-n2cnc3ccc(OC[C@@H](O)CO)cc32)sc1C(N)=O)c1ccccc1Cl	3.73	1.11	14.7	3.59	29.4	0.37	3.1	3.13	1.94	-0.94	2.13	0.7	1.36	-1.38	-2.42	48.1	85.7	3.67	16.4	-0.19
NC(=O)c1sc(-n2cnc3ccccc32)cc1OCc1ccccc1Br	5.34	3.05	4.07	1.79	3.41	3.34	5.57	-1.33	13	3.86	4.39	4.16	9.94	1.83	8.84	17.4	60.6	2.47	8.46	4.11
NC(=O)c1cccc(Nc2nccc(Nc3cccc(F)c3)n2)c1	2.65	1.46	14.8	-1.62	5.94	6.53	29	3.52	6.29	14.9	65.5	12.6	49.3	25.6	85.2	-0.14	12.3	0.98	14.1	8.77
Cc1ccc(Nc2ccnc(Nc3cccc(C(N)=O)c3)n2)cc1O	6.07	4.59	21.6	3.13	11.5	10.1	43.7	-1.77	16.3	14.3	73.4	6.44	42.6	8.25	85.4	7.05	38.9	2.07	8.97	6.53
CCOc1nccc2c1nc(-c1nonc1N)n2CC	3.61	-0.99	5.51	1.31	5.16	4.89	5.69	-0.93	6.96	0.6	8.92	5.61	8.46	2.28	-5.69	11.5	19.9	5.01	10.6	3.98
Cc1ccc2c(-c3ccnc(Nc4ccc5c(c4)OCCO5)n3)c(-c3ccc(C(F)(F)F)cc3)nn2n1	-4.22	-1.22	0.09	3.63	-0.97	-1.11	2.6	-0.28	4.26	3.93	0.25	-0.46	-2.36	0.45	1.78	3.03	5.81	1.07	2.41	0.41
